From PubChem BioAssay (NCI)
This is part of a sample that, as a whole, favours compounds with a hit. Of some 79,000 tested, about 15% had one in any assay. Cut-off read from the data, not from the text of the source: active = growth inhibition above about 70%; inactive = the rest.

What was measured:
[1] = NCI Yeast Anticancer Drug Screen. Data for the rad50 strain (AID 155);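 note: 0% = growth of vehicle-only cultures of the same strain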; settings: S. cerevisiae rad50 strain growth inhibition; at 50.0 µM; stronger effect = higher value
Outline: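 Readout: growth inhibition relative to vehicle-treated cultures. Compound exposure was carried out in a genetically defined yeast strain deficient in DNA damage repair.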

[2] = NCI Yeast Anticancer Drug Screen. Data for the mec2-1 strain (AID 157); settings: S. cerevisiae mec2-1 strain, at 50.0 µM, stronger effect = higher value
Outline: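 Growth inhibition is read against vehicle-treated controls after compound exposure of the mec2-1 yeast strain, which is defective in DNA damage repair or cell cycle control.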

[3] = NCI Yeast Anticancer Drug Screen. Data for the sgs1 mgt1 strain (AID 161);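 note: 0% = growth of cultures given vehicle only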; settings: S. cerevisiae sgs1 mgt1 strain, at 50.0 µM, stronger effect = higher value
Outline: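 This yeast growth screen uses a strain with defined DNA-repair lesions; compound-treated growth is compared with vehicle-treated growth.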

[4] = NCI Yeast Anticancer Drug Screen. Data for the cln2 rad14 strain (AID 165);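 note: 0% = growth equal to vehicle treated cultures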; settings: S. cerevisiae cln2 rad14 strain, at 50.0 µM, stronger effect = higher value
Outline: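 Growth inhibition, relative to vehicle-treated controls, is the read-out. The test organism is a yeast strain with defined genetic alterations, cln2 rad14.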

[5] = NCI Yeast Anticancer Drug Screen. Data for the bub3 strain (AID 167); settings: S. cerevisiae bub3 mutant strain, at 50.0 µM, stronger effect = higher value
Outline: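 Readout: yeast growth inhibition, expressed relative to vehicle-only wells. The test organism is a mutant strain from a panel with lesions in DNA repair or checkpoint genes.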

[6] = NCI Yeast Anticancer Drug Screen. Data for the mlh1 rad18 strain (AID 175); settings: S. cerevisiae mlh1 rad18 strain growth inhibition; at 50.0 µM; stronger effect = higher value
Outline: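 Cells of a genetically altered yeast strain, deficient in DNA damage repair, were treated with compound. Their growth was then compared with that of vehicle-treated cultures to give inhibition.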

Measured: growth inhibition

C1CNCCNCCN1
inactive: [1] 7.65% | [2] -1.05% | [3] 10.1% | [4] 21.1% | [5] 25.5% | [6] -4.3%

Cc1ccc(S(=O)(=O)N/N=C(\C(=O)Nc2cccc([N+](=O)[O-])c2)c2nc3ccc([N+](=O)[O-])cc3[nH]c2=O)cc1
inactive: [1] -3% | [2] -6% | [3] 3.65% | [4] 7.4% | [5] -3.1% | [6] 2.2%

CCCC/C=C(\C)C(C)(C#N)C(=O)OCC (stereo not given)
inactive: [1] -35.4% | [2] -0.4% | [3] -4.5% | [4] -14% | [5] -17.9% | [6] -3.15%

CC1CC(=O)C2CC(Cl)CCC2(C)C1C (stereo not given)
inactive: [1] -18.1% | [2] -22.6% | [3] -4.6% | [4] -45.4% | [5] -27.4% | [6] -6.05%

Cc1n[n+](CC(=O)c2ccccc2)c2sc(N)nn12
inactive: [1] -55.8% | [2] -31.4% | [3] -58.6% | [4] -50% | [5] -16.1% | [6] -70.5%

O=C(Cc1ccccc1)NN1C(=O)C(Cl)C1c1ccc(O)cc1 (stereo not given)
inactive: [1] -27.9% | [2] -16.4% | [3] -11.2% | [4] 3.7% | [5] -29.4% | [6] 3.4%

Cc1c(Cl)cc([N+](=O)[O-])cc1Cl
inactive: [1] -13.2% | [2] 13.7% | [3] -11.8% | [4] 17.1% | [5] -3.45% | [6] 5.25%

CCCCCCCC(C)(O)C#CC(C)(O)CCCCCCC (stereo not given)
inactive: [1] 4.35% | [2] -4.15% | [3] 4.85% | [4] -20.6% | [5] 5.05% | [6] 13.3%

N=C1C(O)C2(I)c3ccccc3N3C(=N)C(O)C4c5ccccc5N1C4C32 (stereo not given)
inactive: [1] 5.55% | [2] 2.85% | [3] -38.5% | [4] -5.8% | [5] -29.4% | [6] 8.95%

CCOC(=O)/C=C(\C)c1ccc(OC)cc1
inactive: [1] 7.2% | [2] -22.4% | [3] -3.3% | [4] -7.5% | [5] -8.7% | [6] 11.8%

O=Cc1ccc(F)cc1[N+](=O)[O-]
inactive: [1] 1.1% | [2] 3.65% | [3] -15.8% | [4] 1.1% | [5] -2.25% | [6] -17.2%

O=C(CCl)NCCCCCNC(=O)CCl
inactive: [1] -11.7% | [2] 2.85% | [3] -6.85% | [4] -31.7% | [5] 15.2% | [6] 17.6%

CCCCCCC(=O)C(=O)O
inactive: [1] 41.4% | [2] 37.8% | [3] 35.5% | [4] 3.65% | [5] 18.9% | [6] 59.5%

CC1(C)OC2OC(CI)C3OC(C)(C)OC3C2O1 (stereo not given)
inactive: [1] 5.7% | [2] 2.8% | [3] -1.75% | [4] 34.5% | [5] 12.6% | [6] -1.45%

O=C1NC(=O)C(CCI)N1 (stereo not given)
inactive: [1] 11.2% | [2] 0.15% | [3] 23.1% | [4] 16.9% | [5] -15.2% | [6] -12.7%

COc1ccc(/C=C2\CN(C)Cc3c2nc(N)nc3-c2ccc(OC)cc2)cc1
inactive: [1] 2.05% | [2] -13.1% | [3] 5.2% | [4] 38.1% | [5] -5.5% | [6] 5.75%

Cc1n[nH]c(=O)n1N1C(=O)c2ccccc2C1=O
inactive: [1] -1.25% | [2] -10.1% | [3] -25.7% | [4] -3.45% | [5] -19.6% | [6] -26.6%

O=[N+]([O-])c1ccc(S(=O)(=O)n2cccc2)cc1
inactive: [1] 0.9% | [2] 8.8% | [3] -8.05% | [4] -20.9% | [5] 3.6% | [6] -19.8%

O=S1c2ccc(Cl)cc2CC(SSC2Cc3cc(Cl)ccc3S(=O)c3ccccc32)c2ccccc21 (stereo not given)
inactive: [1] 18.5% | [2] -35.6% | [3] -7.65% | [4] 6.15% | [5] 10.5% | [6] -9%

CCOP(=O)(OCC)C1=C(P(=O)(OCC)OCC)C(F)(F)C1(F)F
inactive: [1] -9.35% | [2] -5% | [3] -6.7% | [4] -13.1% | [5] -0.95% | [6] -6.3%
